Many of the other results were omitted from the sample, so hits are more common in it than they were.
NS1 function inh: inhibitors of influenza NS1 protein function; 270,000 tested, 0.4% active; Potency, µM (doses to about 46.1 µM), for the others: top-dose activity, positive = more growth; calls by dose curve; also: actives are rising curves; nearly all actives have a fitted effect of over 50% in size
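Read-out: OD600 growth recovery of NS1-expressing budding yeast. Cells grown overnight at 30C in -URA glucose medium, washed, resuspended and diluted 1:100 in 2% galactose assay medium, pH 6.0. Same strain lacking NS1 served as positive control.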
Cruzain noTriton: blocks cruzain activity in detergent-free assay; purified cruzain, Z-FR-AMC fluorescence, no detergent; Potency, µM, for the others: max response, negative = inhibition, hits mostly inhibitors; P25779; AID 1476; 200,000 tested, 2.3% active;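 also: plate controls were enzyme without inhibitor for no effect and buffer without enzyme for full effect; nearly all actives have a fitted effect of over 40% in size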
Target sequence (P25779 123-467 limits assumed): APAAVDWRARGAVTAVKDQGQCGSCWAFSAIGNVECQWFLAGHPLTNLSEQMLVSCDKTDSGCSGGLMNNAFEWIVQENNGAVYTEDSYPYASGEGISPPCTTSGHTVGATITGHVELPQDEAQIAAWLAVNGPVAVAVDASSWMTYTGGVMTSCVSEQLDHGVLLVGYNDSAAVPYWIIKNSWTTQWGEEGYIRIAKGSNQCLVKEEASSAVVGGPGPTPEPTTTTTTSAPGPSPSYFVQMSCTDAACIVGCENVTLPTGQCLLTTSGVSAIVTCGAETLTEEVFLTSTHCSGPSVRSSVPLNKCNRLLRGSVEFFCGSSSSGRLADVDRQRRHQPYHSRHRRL
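Purified cruzain at 1.5 nM, pre-incubated 15 min with compound at room temperature in 100 mM sodium acetate pH 5.5, 5 mM DTT, 0.00005% Triton X-100. Reaction started with 2 uM Z-FR-AMC; AMC fluorescence increase over 60 s gives rate.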
Cruzain Triton: cruzain (T. cruzi) inhibition with detergent; AID 1478; Potency, µM, for the others: max response, negative = inhibition, actives largely listed as inhibitors; 200,000 tested, 0.43% active; purified cruzain, Z-FR-AMC fluorescence, 0.01% Triton;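 also: plate controls were neutral wells for no effect and buffer without enzyme for full effect; nearly all actives have a fitted effect of over 40% in size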
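In this qHTS format, compounds are incubated with 1.5 nM cruzain for 15 min at room temperature before 2 uM Z-FR-AMC is added. Release of AMC is followed at 360/450 nm, and progress is taken as the 60 s fluorescence difference.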
* marks the source's active call; other numbers are inactive results; ? = inconclusive; nt = no result shown. Unless noted, calls follow the shape of the dose curve; as a rule, active = well fitted curve in the direction sought with a large enough effect; inconclusive = small, poorly fitted or top-dose-only effect, or another doubt; inactive = no such curve, though single readings can be large; an effect the other way counts as inactive or inconclusive. Potency is read from the fitted curve at half-maximal effect.

SMILES	NS1 function inh	Cruzain noTriton	Cruzain Triton
O=S(=O)(c1ccccc1)N1CCn2c(nc3ccccc32)C1	-2%	-13%	-7%
Cc1cccc(-n2c(=O)c3c(c4cc(C)ccc4n3C)n(C)c2=O)c1	nt	-3%	0%
Cc1c(Cl)cccc1NC(=O)Cn1c(=O)cc(C)c2c(C)nn(-c3cccc(F)c3)c21	nt	-9%	1%
Cc1cc2cc(C#N)c(NCCNC(=S)NCCCN3CCOCC3)nc2cc1C	13%	?	25µM*
COC(=O)C(Cc1ccccc1)NC(=O)C(CC(C)C)NC(=O)OC(C)(C)C (stereo not drawn)	-19%	32µM*	16µM*
COc1ccc(NC(=O)C2=CC(c3ccc(OC)cc3)=NS(=O)(=O)N2C)cc1	-33%	nt	nt
O=C(Nc1ccc(N2CCCC2)c(Cl)c1)c1ccc(Br)o1	5%	10µM*	-14%
COc1nc(Cl)nc(Cl)c1Cl (tested in a mixture with another compound)	5%	-2%	-5%
CCC(CC)C(=O)Nc1cccc(-c2nc3cccnc3s2)c1C	nt	8%	-2%
C=C(C)CN(CC)c1nc(N)c2c(N)nc3c(c2c1C#N)CC(=O)N3C12CC3CC(CC(C3)C1)C2	13%	4µM*	-3%
COc1ccc(CNC(=O)c2ccc(CS(=O)Cc3ccccc3Cl)o2)cc1 (stereo not drawn)	nt	-2%	-4%
C[C@@]1(C(NC(=O)c2cccs2)c2ccc(-c3ccccc3)cc2)C[C@H]1C1CCCCC1 (stereo partly drawn)	nt	4µM*	4%
Cc1ccc2ccc3cc(C(=O)Nc4ccc(C)c(F)c4)nc3c2[nH]1	nt	?	8.9µM*
CC(C)(C)C1CCc2c(sc(NC(=O)C3c4ccccc4Oc4ccccc43)c2C(N)=O)C1 (stereo not drawn)	nt	10µM*	-8%
N#Cc1c(NC(=O)CSc2nc3c(c(C(F)(F)F)n2)CCc2ccccc2-3)sc2c1CCCC2	9%	7.9µM*	-3%
Cc1cc(-c2ccc(S(=O)(=O)N3CCN(c4ccc(Cl)cc4)CC3)s2)on1	nt	-1%	-1%
O=C(Cn1c(=O)n(Cc2ccc(C(=O)NCc3ccccc3Cl)cc2)c(=O)c2ccccc21)Nc1ccc(F)cc1	nt	13µM*	-2%
Cc1ccc(C)c(NC(=O)N2CC=C(c3c[nH]c4ccccc34)CC2)c1	nt	-16%	-10%
CCn1cc(C(=O)NCc2ccccc2Cl)c(=O)c2cc(S(=O)(=O)N3CCc4ccccc4C3)ccc21	nt	13µM*	-3%
CCOc1ccc2cc(C#N)c(SCC(=O)NC(C)CC)nc2c1 (stereo not drawn)	-3%	13µM*	3%
OC[C@@H]1[C@@H](c2ccccc2)C(c2ccccc2)=NN1c1ccccc1	nt	28µM*	0%
CCOC(=O)C1CCN(C(=O)Nc2ccc3c(c2)nc(C)n3C)CC1	-21%	-3%	4%
O=C(/C=C/Nc1ccc(S(=O)(=O)Nc2ncccn2)cc1)c1ccc(Cl)c(Cl)c1	5%	32µM*	-5%
Cc1ccc(CC(=O)N/N=C/c2ccc(OC(=O)c3ccc([N+](=O)[O-])cc3)cc2)cc1	12%	?	-2%
Cc1nc(SCC(=O)Nc2ccc3c(c2)OCO3)c(C#N)c2c1CCCC2	1%	-9%	-1%
SMILES	NS1 function inh	Cruzain noTriton	Cruzain Triton
Cc1ccc(NC(=O)c2cccc(NC(=O)N3CCSc4ncccc43)c2)cc1F	nt	3%	-5%
COc1ccc2nc(/N=C(\N)NC(=O)N3c4ccccc4Sc4ccccc43)nc(C)c2c1	?	?	1%
Cc1ccccc1NC(=O)c1ccc(N/N=C/c2ccccc2O)c([N+](=O)[O-])c1	9%	10µM*	0%
CCNC(=S)N/N=C/c1cn(Cc2ccccc2F)c2ccccc12	?	?	-2%
O=C(COC(=O)c1cccc([N+](=O)[O-])c1)c1ccc(OCc2ccccc2)cc1	0%	25µM*	-3%
COc1cc(C)c(Cl)cc1S(=O)(=O)NCCc1c(C)[nH]c2ccccc12	nt	10%	-14%
O=C(O)CN(CCN(CC(=O)O)CC(=O)O)CC(=O)O.[Mn]	-1%	7%	-1%
C[Si](C)(C)C#Cc1ccccc1NC(=S)Nc1ccccc1	nt	-23%	-8%
COc1ccc(OC)c(-c2noc(CSc3nnc(-c4ccccc4)n3-c3ccccc3)n2)c1	nt	-11%	-3%
N[C@H](C(=O)O)[C@@H]1C[C@@H]1C(=O)O	nt	5%	-4%
Cc1cccc(OCC(=O)Nc2cccc3cccnc23)c1C	nt	7%	-2%
Oc1cccc(NC(=S)Nc2ccc(SC(F)F)cc2)c1	-32%	-2%	-5%
O=C(Nc1ccc(NC(=O)c2cccs2)cc1)c1ccc(Cl)cc1	nt	-5%	0%
Cc1cc2oc(C(=O)Nc3ccc(S(=O)(=O)N4CCCCCC4)cc3)cc(=O)c2cc1C	nt	-14%	-1%
O=C(CSc1ncc2c(n1)-c1cc(Cl)ccc1N(Cc1ccccc1)S2(=O)=O)NCc1ccccc1	nt	16µM*	-4%
Cc1cc(C)nc(N/N=C/c2ccccc2OCc2cccc(Br)c2)n1	-33%	5%	-3%
Cc1nc2c(cnn2-c2ccccc2)c(=O)[nH]1	0%	nt	nt
CCOc1ccc(-c2nnn(CC(=O)NCCc3c[nH]c4ccccc34)n2)cc1	2%	-17%	-8%
CCc1ccc(C(=O)COC(=O)C(CCSC)NC(=O)c2ccccc2)cc1 (stereo not drawn)	-5%	-12%	-3%
CCOc1ccccc1Nc1ncnc2c1c(-c1ccccc1)cn2-c1ccc(OC)cc1	nt	10µM*	1%
Nc1ccc(Nc2nc3ccccc3[nH]2)cc1	12%	nt	nt
O=C(c1cnccn1)N1CCC2(CC1)CN(c1ncccn1)C2	nt	9%	-1%
CC1CCN(C(=O)CSc2c3c(nc4ccc(Cl)cc24)CCCC3)CC1	nt	-18%	-18%
COC(=O)[C@@H]1C(O)[C@@H](C(=O)OC)[C@H](C)N(C)[C@@H]1C (stereo partly drawn)	3%	4%	3%
O=C(Nc1nc(-c2cccs2)cs1)c1ccco1	-31%	nt	nt
SMILES	NS1 function inh	Cruzain noTriton	Cruzain Triton
Cc1ccc2[nH]c(=O)c(CN(Cc3cccs3)Cc3nnnn3CC3CCCO3)cc2c1 (stereo not drawn)	-13%	?	1%
COc1cccc(NC(=O)CSc2nc3ccccc3cc2Cc2ccccc2)c1	12%	?	1%
Cc1ccc(C2CC(=O)Oc3cc(C)c(Cl)cc32)cc1 (stereo not drawn)	nt	0%	-2%
Cc1cccc(CCNC(=O)CN(c2ccc(C(C)C)cc2)S(=O)(=O)c2c(C)nn(C)c2C)c1	nt	?	-3%
COc1ccc(-c2c(C#N)c(SCC(=O)Nc3ccc(C)c(C)c3)nc(C)c2C(=O)Nc2ccc(Cl)cc2)cc1	nt	6.3µM*	1%
CC(C)n1cc(/C=C2/SC(=O)N(CC(=O)Nc3ccc4c(c3)OCO4)C2=O)c2ccccc21	8%	10µM*	2%
COc1cc(NC(=O)c2cc(Cl)ccc2Cl)ccc1-c1cc2ccccc2oc1=O	-6%	20µM*	-15%
O=C(CNC(=O)c1ccccc1)OCC(=O)c1ccccc1Cl	-3%	nt	nt
COCCn1c(-c2ccco2)csc1=Nc1cccnc1	6%	0%	-3%
O=C(NCCCc1nc2ccccc2n1Cc1ccccc1Cl)C1CCCCC1	nt	-8%	-6%
